Measured values as given in the supplement of paper PMC10849652.
Of roughly 7,900 targets only a part is listed; those with a hit were picked by preference. About 0.6% of all pairs of compound and target were hits. Unmarked numbers belong to inactive results.

What was measured:
Assay in all cases: log2 fold change, soluble protein after heating vs DMSO (PISA); higher = thermal stabilisation; K562 cells, 10 uM, 30 min; active = over 0.2 and 3.5 SD of the protein, either way, in both replicates (recomputed)
[1] = compound: COC1=CC=C(C=C1)CN2C=CC3=C2C=C(C=C3)C(=O)NO
How it was run: (§1)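 Values are thermal stability changes relative to control samples and are taken from duplicates. They are stated as log2 fold changes. Before quantification by TMTpro 16plex LC-MS/MS with equalised channel sums, K562 cells at 2×10^6 cells/mL were treated with 10 μM compound for 30 min, heated in aliquots for 3 min across 48°C-58°C, pooled, extracted in PBS with 0.5% NP-40 at 4°C, and centrifuged at 21,000xg for 90 min to give the soluble supernatant.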

[2] = compound: CON(C)C(=O)N1N=C(c2cc(F)ccc2F)S[C@@]1(CCCN)c1ccccc1 [filanesib]
How it was run: as §1

[3] = compound: CO[C@H]1C[C@@H]2CC[C@@H](C)[C@@](O)(O2)C(=O)C(=O)N2CCCC[C@H]2C(=O)O[C@H]([C@H](C)C[C@@H]2CC[C@H](n3cnnn3)[C@H](OC)C2)CC(=O)[C@H](C)/C=C(\C)[C@@H](O)[C@@H](OC)C(=O)[C@H](C)C[C@H](C)/C=C/C=C/C=C/1C [zotarolimus]
How it was run: as §1

[4] = compound: COc1cc(C(=O)O)ccc1NC(=O)[C@@H]1N[C@@H](CC(C)(C)C)[C@](C#N)(c2ccc(Cl)cc2F)[C@H]1c1cccc(Cl)c1F [idasanutlin]
How it was run: as §1

[5] = compound: COc1cc(Nc2ncc3c(n2)-c2ccc(Cl)cc2C(c2c(F)cccc2OC)=NC3)ccc1C(=O)O [alisertib]
How it was run: as §1

[6] = compound: COc1cc2nc(-c3cc(F)ccc3O)nc(N[C@@H]3CNC[C@H]3C(C)(C)O)c2cc1OC
How it was run: as §1

[7] = compound: COc1cc2ncnc(Nc3ccc(F)c(Cl)c3)c2cc1OCCCN1CCOCC1 [gefitinib]
How it was run: as §1

[8] = compound: COc1cccc2cc(-c3nc([C@H]4CC[C@H](C(=O)O)CC4)n4ncnc(N)c34)[nH]c12
How it was run: as §1

[9] = compound: CS(=O)(=O)CCNCc1ccc(-c2ccc3ncnc(Nc4ccc(OCc5cccc(F)c5)c(Cl)c4)c3c2)o1 [lapatinib]
How it was run: as §1

[10] = compound: CS(=O)(=O)N1CCN(Cc2cc3nc(-c4cccc5[nH]ncc45)nc(N4CCOCC4)c3s2)CC1 [pictilisib]
How it was run: as §1

[11] = compound: CS(=O)(=O)c1ccc(-c2cnc(N)c(C(=O)Nc3ccccc3)n2)cc1
How it was run: as §1

[12] = compound: C[C@@H](Oc1cc(-c2cnn(C3CCNCC3)c2)cnc1N)c1c(Cl)ccc(F)c1Cl [crizotinib]
How it was run: as §1

[13] = compound: C[C@@H]1COCCN1C2=NC(=NC(=C2)C3(CC3)S(=O)(=O)C)C4=C5C=CNC5=CC=C4
How it was run: as §1

[14] = compound: C[C@H](C1=CC=C(C=C1)C(=O)NC2=C3C=CNC3=NC=C2)N
How it was run: as §1

[15] = compound: C[C@H](Nc1ncnc2nc[nH]c12)c1cc2cccc(Cl)c2c(=O)n1-c1ccccc1 [duvelisib]
How it was run: as §1

[16] = compound: Cc1cc(Nc2cc(CN3CCOCC3)c3nc(C)c(Cc4ccc(Cl)cc4F)n3n2)n[nH]1 [gandotinib]
How it was run: as §1

[17] = compound: Cc1cc(Nc2cc(N3CCN(C)CC3)nc(Sc3ccc(NC(=O)C4CC4)cc3)n2)n[nH]1 [tozasertib]
How it was run: as §1

[18] = compound: Cc1cc(SCc2sc(-c3ccc(C(F)(F)F)cc3)nc2C)ccc1OCC(=O)O
How it was run: as §1

[19] = compound: Cc1ccc(-n2nc(C(C)(C)C)cc2NC(=O)Nc2ccc(OCCN3CCOCC3)c3ccccc23)cc1 [doramapimod]
How it was run: as §1

[20] = compound: Cc1ccc(C(=O)N(CCCN)[C@@H](c2nc3cc(Cl)ccc3c(=O)n2Cc2ccccc2)C(C)C)cc1 [ispinesib]
How it was run: as §1

Chain of UniProt P55786 (P55786 whole entry, looked up): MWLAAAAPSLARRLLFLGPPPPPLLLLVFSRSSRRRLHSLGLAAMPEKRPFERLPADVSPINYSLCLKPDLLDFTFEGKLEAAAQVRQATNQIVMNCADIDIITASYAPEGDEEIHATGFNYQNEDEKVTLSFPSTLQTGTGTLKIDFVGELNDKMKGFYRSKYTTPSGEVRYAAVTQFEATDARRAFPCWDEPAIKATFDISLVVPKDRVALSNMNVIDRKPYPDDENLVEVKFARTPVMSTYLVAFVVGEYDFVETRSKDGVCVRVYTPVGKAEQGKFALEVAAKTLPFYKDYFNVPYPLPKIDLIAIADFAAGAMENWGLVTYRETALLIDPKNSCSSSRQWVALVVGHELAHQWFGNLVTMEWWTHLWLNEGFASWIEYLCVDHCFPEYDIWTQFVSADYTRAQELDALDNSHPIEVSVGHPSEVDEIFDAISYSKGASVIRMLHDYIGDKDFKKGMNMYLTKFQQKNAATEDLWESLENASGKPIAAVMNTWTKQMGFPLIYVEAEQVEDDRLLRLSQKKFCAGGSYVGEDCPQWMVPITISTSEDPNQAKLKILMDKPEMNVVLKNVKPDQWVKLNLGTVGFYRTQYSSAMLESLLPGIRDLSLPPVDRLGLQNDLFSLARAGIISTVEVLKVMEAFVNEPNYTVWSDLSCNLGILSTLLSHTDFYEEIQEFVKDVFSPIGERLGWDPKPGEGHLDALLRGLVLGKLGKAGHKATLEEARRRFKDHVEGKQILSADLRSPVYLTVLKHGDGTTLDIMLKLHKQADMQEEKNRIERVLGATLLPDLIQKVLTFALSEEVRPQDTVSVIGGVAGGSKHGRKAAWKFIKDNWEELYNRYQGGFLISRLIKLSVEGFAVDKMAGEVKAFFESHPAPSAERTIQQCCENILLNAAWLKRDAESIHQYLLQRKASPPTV
Chain of UniProt Q8NCE2 (Q8NCE2 whole entry, looked up): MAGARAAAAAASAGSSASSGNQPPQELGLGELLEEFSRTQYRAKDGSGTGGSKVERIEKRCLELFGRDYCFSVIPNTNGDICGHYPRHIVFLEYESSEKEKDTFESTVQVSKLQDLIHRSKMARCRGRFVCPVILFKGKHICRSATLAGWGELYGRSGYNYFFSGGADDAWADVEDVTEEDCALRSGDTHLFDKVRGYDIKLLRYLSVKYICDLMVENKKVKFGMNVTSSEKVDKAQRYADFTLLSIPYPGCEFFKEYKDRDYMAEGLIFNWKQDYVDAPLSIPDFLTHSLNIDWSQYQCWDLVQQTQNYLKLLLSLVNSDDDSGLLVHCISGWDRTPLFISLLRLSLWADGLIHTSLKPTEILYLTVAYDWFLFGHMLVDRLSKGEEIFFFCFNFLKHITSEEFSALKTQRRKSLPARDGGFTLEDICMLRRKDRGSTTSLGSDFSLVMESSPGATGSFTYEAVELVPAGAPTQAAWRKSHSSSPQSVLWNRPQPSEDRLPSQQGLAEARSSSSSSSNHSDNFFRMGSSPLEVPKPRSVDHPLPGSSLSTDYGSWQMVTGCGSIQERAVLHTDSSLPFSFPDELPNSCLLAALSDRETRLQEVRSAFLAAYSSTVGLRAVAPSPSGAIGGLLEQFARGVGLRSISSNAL
Chain of UniProt O95182 (O95182 whole entry, looked up): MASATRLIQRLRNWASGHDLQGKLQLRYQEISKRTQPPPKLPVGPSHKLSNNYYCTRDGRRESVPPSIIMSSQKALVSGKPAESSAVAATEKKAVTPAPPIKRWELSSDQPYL
Chain of UniProt O00566 (O00566 whole entry, looked up): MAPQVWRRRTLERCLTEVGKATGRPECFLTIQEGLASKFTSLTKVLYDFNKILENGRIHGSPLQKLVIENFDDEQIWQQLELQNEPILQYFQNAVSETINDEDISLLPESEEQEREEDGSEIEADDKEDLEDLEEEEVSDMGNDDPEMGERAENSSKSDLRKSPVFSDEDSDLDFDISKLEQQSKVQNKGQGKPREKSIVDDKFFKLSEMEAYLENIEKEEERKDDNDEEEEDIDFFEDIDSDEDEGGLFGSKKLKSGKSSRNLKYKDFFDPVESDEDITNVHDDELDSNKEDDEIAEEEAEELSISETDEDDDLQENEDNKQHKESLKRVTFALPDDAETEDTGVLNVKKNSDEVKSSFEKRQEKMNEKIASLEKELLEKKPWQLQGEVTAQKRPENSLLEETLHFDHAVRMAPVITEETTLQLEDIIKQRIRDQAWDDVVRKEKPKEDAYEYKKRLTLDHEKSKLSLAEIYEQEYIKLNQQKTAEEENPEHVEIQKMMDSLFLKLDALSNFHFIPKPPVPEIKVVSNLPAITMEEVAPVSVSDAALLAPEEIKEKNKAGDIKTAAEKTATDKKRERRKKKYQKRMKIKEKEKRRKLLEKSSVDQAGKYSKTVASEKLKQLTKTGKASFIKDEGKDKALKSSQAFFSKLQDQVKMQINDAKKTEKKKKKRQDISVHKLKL
Chain of UniProt Q13469 (Q13469 whole entry, looked up): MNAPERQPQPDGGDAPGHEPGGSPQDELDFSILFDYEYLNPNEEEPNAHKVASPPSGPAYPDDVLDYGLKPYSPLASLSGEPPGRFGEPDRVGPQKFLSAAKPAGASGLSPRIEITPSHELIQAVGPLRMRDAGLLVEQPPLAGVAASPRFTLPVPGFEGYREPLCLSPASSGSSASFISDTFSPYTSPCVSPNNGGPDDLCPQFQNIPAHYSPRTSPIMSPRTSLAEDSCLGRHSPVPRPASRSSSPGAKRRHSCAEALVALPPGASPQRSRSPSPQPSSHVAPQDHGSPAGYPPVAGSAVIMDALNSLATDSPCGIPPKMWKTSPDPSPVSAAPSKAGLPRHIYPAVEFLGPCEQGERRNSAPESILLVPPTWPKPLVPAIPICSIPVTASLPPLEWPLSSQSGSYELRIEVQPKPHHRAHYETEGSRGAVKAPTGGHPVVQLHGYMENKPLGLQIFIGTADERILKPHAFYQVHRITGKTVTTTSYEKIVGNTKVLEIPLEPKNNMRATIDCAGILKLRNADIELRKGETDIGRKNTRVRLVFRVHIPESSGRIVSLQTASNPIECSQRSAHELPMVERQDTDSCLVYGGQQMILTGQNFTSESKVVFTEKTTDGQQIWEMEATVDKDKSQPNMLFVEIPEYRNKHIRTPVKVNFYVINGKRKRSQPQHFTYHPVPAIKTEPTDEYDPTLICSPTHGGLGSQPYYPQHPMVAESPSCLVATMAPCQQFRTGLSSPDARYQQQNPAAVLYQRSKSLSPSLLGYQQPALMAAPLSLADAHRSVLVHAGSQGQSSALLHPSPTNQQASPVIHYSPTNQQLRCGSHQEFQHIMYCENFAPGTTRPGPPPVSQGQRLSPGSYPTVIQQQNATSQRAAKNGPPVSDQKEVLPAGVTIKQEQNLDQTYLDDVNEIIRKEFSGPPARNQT
Chain of UniProt P17568 (P17568 whole entry, looked up): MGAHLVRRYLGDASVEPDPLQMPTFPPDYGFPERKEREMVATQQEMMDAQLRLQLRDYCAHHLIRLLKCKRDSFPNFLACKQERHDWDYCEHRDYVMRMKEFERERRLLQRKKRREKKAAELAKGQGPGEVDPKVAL
Chain of UniProt Q8WV92 (Q8WV92 whole entry, looked up): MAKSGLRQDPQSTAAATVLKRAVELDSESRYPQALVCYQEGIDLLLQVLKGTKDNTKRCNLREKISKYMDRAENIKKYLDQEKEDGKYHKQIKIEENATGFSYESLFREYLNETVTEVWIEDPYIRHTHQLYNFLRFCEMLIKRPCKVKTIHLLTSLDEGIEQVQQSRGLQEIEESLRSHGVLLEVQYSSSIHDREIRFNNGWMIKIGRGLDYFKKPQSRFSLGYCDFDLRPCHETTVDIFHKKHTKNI
Chain of UniProt O43809 (O43809 whole entry, looked up): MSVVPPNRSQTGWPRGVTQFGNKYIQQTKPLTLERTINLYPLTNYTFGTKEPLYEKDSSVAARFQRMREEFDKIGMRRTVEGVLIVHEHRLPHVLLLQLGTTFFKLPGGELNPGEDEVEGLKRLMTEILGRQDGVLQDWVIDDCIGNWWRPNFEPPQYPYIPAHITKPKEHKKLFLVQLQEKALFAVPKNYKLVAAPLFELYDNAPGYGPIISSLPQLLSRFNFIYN
Chain of UniProt Q9BV86 (Q9BV86 whole entry, looked up): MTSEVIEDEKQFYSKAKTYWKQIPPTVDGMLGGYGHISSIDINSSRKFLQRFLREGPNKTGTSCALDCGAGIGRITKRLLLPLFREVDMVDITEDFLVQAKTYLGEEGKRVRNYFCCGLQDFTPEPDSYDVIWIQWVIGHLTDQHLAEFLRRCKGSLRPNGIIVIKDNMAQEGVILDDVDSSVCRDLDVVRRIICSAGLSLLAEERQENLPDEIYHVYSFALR
Chain of UniProt Q9NWU1 (Q9NWU1 whole entry, looked up): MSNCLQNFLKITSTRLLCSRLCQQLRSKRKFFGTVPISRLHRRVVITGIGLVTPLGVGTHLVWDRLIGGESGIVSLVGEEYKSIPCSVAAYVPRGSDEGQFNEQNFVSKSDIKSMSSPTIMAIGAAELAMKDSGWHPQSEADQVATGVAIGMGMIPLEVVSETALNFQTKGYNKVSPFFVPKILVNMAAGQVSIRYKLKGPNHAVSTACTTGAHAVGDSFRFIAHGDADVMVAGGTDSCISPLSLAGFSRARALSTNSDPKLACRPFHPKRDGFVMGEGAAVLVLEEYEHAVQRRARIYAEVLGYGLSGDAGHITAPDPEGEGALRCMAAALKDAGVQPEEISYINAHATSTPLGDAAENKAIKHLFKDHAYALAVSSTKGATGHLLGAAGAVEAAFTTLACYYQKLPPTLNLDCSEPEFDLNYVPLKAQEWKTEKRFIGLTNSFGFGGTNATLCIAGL

Row | Target | log2 fold change [1] | log2 fold change [2] | log2 fold change [3] | log2 fold change [4] | log2 fold change [5] | log2 fold change [6] | log2 fold change [7] | log2 fold change [8] | log2 fold change [9] | log2 fold change [10] | log2 fold change [11] | log2 fold change [12] | log2 fold change [13] | log2 fold change [14] | log2 fold change [15] | log2 fold change [16] | log2 fold change [17] | log2 fold change [18] | log2 fold change [19] | log2 fold change [20]
1 | NUP98 (UniProt P52948) | -0.003 | 0.045 | 0.009 | 0.061 | 0.007 | 0.047 | 0.026 | -0.057 | 0.02 | 0.027 | 0.031 | -0.02 | 0.007 | -0.009 | 0.007 | -0.044 | 0.04 | 0.1 | 0.022 | 0.001
2 | MRPS9 (UniProt P82933) | 0.009 | 0.007 | 0.065 | -0.16 | 0.076 | -0.021 | 0.084 | 0.016 | 0.096 | -0.049 | -0.001 | 0.011 | 0.036 | 0.202 | -0.023 | -0.054 | -0.055 | 0.086 | 0.031 | -0.344 (active)
3 | MRPS33 (UniProt Q9Y291) | -0.033 | 0.002 | 0.043 | -0.167 | -0.052 | -0.057 | 0 | 0.008 | 0.036 | -0.1 | 0.041 | 0.005 | 0.005 | 0.168 | -0.034 | -0.034 | 0.02 | 0.121 | 0.034 | -0.485 (active)
4 | NUDT21 (UniProt O43809) | -0.003 | 0.027 | 0.013 | 0.006 | -0.077 | 0.102 | -0.019 | 0.031 | -0.019 | 0.017 | -0.054 | 0.039 | -0.031 | -0.209 (active) | -0.01 | -0.059 | 0.013 | 0.039 | 0.007 | 0.116
5 | NFATC2 (UniProt Q13469) | 0.015 | 0.161 | -0.084 | 0.058 | 0.147 | -0.036 | 0.031 | -0.152 | -0.001 | -0.029 | 0 | -0.154 | -0.175 | 0 | 0.003 | 0.048 | 0.02 | 0.024 | 0.027 | -0.18
6 | NPEPPS (UniProt P55786) | 0.22 (active) | -0.056 | 0.338 (active) | -0.072 | -0.017 | 0.037 | -0.026 | 0.066 | -0.002 | -0.001 | 0.019 | -0.14 | 0.122 | -0.039 | 0.063 | -0.03 | -0.066 | -0.012 | 0.013 | 0.082
7 | MPHOSPH10 (UniProt O00566) | -0.139 | 0.561 (active) | 0.053 | 0.271 | -0.061 | -0.166 | 0.026 | -0.031 | 0.174 | -0.105 | -0.083 | 0.026 | -0.25 | 0.353 | -0.047 | 0.189 | 0.016 | -0.046 | 0.049 | -0.023
8 | NDUFB7 (UniProt P17568) | -0.011 | -0.023 | -0.03 | -0.025 | -0.051 | -0.077 | 0 | 0.002 | -0.013 | -0.066 | 0.004 | 0.001 | 0.03 | -0.094 | 0.006 | -0.02 | -0.018 | -0.041 | 0.021 | 0.015
9 | MTMR14 (UniProt Q8NCE2) | 0.007 | 0.026 | -0.04 | 0.02 | -0.04 | 0.069 | -0.02 | 0.017 | -0.075 | 0.083 | 0.033 | 0.069 | -0.054 | 0.014 | 0.048 | 0.144 | 0.046 | 0.079 | -0.03 | 0.061
10 | MSH2 (UniProt P43246) | 0.072 | 0 | 0.057 | -0.019 | -0.018 | 0.024 | 0.007 | -0.026 | -0.021 | 0.144 | 0.057 | 0.04 | 0.056 | -0.038 | 0.08 | -0.02 | 0.072 | 0.117 | -0.067 | 0.09
11 | NASP (UniProt P49321) | 0.01 | -0.009 | 0.05 | -0.021 | -0.03 | 0.029 | 0.001 | -0.023 | -0.023 | 0.007 | 0.005 | 0.063 | 0.045 | -0.061 | 0.08 | -0.066 | 0.105 | 0.013 | -0.053 | 0.06
12 | OXSM (UniProt Q9NWU1) | 0.033 | -0.014 | -0.005 | 0.039 | -0.131 | -0.041 | -0.001 | 0.025 | 0.007 | 0.057 | 0.016 | 0.053 | 0.036 | -0.07 | -0.024 | -0.054 | 0.011 | -0.002 | -0.055 | 0.077
13 | PACS1 (UniProt Q6VY07) | 0.105 | 0.047 | 0.008 | -0.005 | 0.006 | 0.054 | 0.043 | 0.002 | 0.013 | 0.021 | 0.013 | -0.053 | 0.051 | -0.015 | 0.033 | -0.018 | 0 | -0.014 | 0.06 | 0.042
14 | NDUFA7 (UniProt O95182) | 0.003 | -0.072 | 0.005 | -0.197 | -0.042 | -0.147 | -0.178 | 0.013 | -0.002 | -0.007 | -0.004 | -0.103 | 0.02 | 0.039 | 0.012 | -0.12 | -0.101 | 0.07 | -0.041 | -0.118
15 | MITD1 (UniProt Q8WV92) | 0.059 | 0.004 | -0.068 | -0.058 | 0.018 | -0.013 | -0.018 | 0.063 | 0.004 | -0.121 | -0.082 | -0.271 | -0.055 | 0.133 | 0.011 | -0.068 | -0.075 | -0.147 | 0.103 | -0.072
16 | NTMT1 (UniProt Q9BV86) | -0.455 (active) | -0.055 | 0.091 | -0.121 | -0.043 | 0.085 | 0.062 | -0.027 | -0.001 | 0.092 | 0.128 | 0.039 | 0.074 | -0.029 | 0.054 | 0.093 | 0.067 | 0.021 | 0.071 | 0.02
